# Values joined by “and” are separate entries in the source; they are usually repeats but may differ in a detail not shown here. Identical values can stand only once. Compounds without any hit were thinned out: in the full panel of roughly 83,000, 20% have a hit.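 Percent growth is the endpoint: 0 to 100 indicates growth inhibition (40 means 60% inhibition), 0 means no net growth, and negative values indicate cell death.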 Active and inactive are the calls of the source. How the source made its calls: active means growth percent below 10; inactive means the rest.
# Legend:
# Assay in all cases: NCI-60 one-dose screen, 48 h (100 = growth as untreated, 0 = no growth, -100 = all killed)
# Conditions in all cases: 10 µM unless noted
# NCI-H23 lung = tested on: NCI-H23 lung
# NCI-H226 lung = tested on: NCI-H226 lung
# NCI-H322M lung = tested on: NCI-H322M lung
# HOP-62 NSCLC = tested on: HOP-62 NSCLC
# NCI-H460 lung = tested on: NCI-H460 lung
# HOP-92 NSCLC = tested on: HOP-92 NSCLC
# NCI-H522 lung = tested on: NCI-H522 lung
# A549/ATCC NSCLC = tested on: A549/ATCC NSCLC
# 786-0 renal = tested on: 786-0 renal
# COLO 205 colon = tested on: COLO 205 colon
SMILES,growth (NCI-H23 lung),growth (NCI-H226 lung),growth (NCI-H322M lung),growth (HOP-62 NSCLC),growth (NCI-H460 lung),growth (HOP-92 NSCLC),growth (NCI-H522 lung),growth (A549/ATCC NSCLC),growth (786-0 renal),growth (COLO 205 colon)
NC(=O)C1CC2C=CC1C2 (configuration not stated),92.1% (inactive) and 106% (inactive),97.7% (inactive) and 98.9% (inactive),104% (inactive) and 107% (inactive),91.2% (inactive) and 98.4% (inactive),103% (inactive) and 110% (inactive),101% (inactive) and 94.5% (inactive),106% (inactive) and 94.2% (inactive),96.2% (inactive) and 100% (inactive),98% (inactive) and 116% (inactive),96.8% (inactive) and 120% (inactive)
COc1cc(Nc2nc3ccccc3nc2NS(=O)(=O)c2ccc(NC(=O)c3ccc(C)c(OC)c3)cc2)cc(OC)c1,48.3% (inactive) and 19.8% (inactive),70.8% (inactive) and 6.54% (active),49.3% (inactive) and -6.86% (active),44.1% (inactive) and -1.64% (active),44.4% (inactive) and 10.5% (inactive),-26.5% (active),40.9% (inactive) and 2.82% (active),50.2% (inactive) and -9.71% (active),69.5% (inactive) and -19.2% (active),66% (inactive) and -11.6% (active)
Cc1cccc(/C=C\C(=O)c2ccccc2)c1,93.5% (inactive) and 101% (inactive),111% (inactive) and 95.5% (inactive),97% (inactive) and 93.7% (inactive),98.5% (inactive) and 111% (inactive),109% (inactive) and 100% (inactive),81.3% (inactive),95.3% (inactive),87.7% (inactive) and 92.8% (inactive),79.7% (inactive),112% (inactive) and 114% (inactive)
CCCCOc1cc(C(=O)NCCN(CC)CC)c2ccccc2n1,88.7% (inactive) and 106% (inactive),94.5% (inactive) and 105% (inactive),100% (inactive) and 94.7% (inactive),99.4% (inactive) and 102% (inactive),110% (inactive) and 103% (inactive),45.8% (inactive) and 51.7% (inactive),103% (inactive),–,90.6% (inactive) and 99.9% (inactive),89.6% (inactive) and 93.1% (inactive)
O=C1OC2(c3ccccc31)c1ccc(O)c(O)c1Oc1c2ccc(O)c1O,105% (inactive) and 102% (inactive),90.5% (inactive) and 121% (inactive),109% (inactive) and 130% (inactive),114% (inactive) and 101% (inactive),114% (inactive) and 109% (inactive),61.9% (inactive) and 120% (inactive),89.8% (inactive) and 84.1% (inactive),105% (inactive),109% (inactive) and 117% (inactive),115% (inactive) and 117% (inactive)
CN(C)c1ccc2nc3ccc(=[N+](C)C)cc-3sc2c1,12.5% (inactive) and 8.52% (active) and 28% (inactive),52.2% (inactive) and 66.6% (inactive) and 68.8% (inactive),24.8% (inactive) and 11.7% (inactive) and 30.7% (inactive),58.7% (inactive) and 24.6% (inactive) and 46.6% (inactive),17.1% (inactive) and 13.5% (inactive) and 32.9% (inactive),63.3% (inactive) and 43.9% (inactive) and 76.6% (inactive),6.69% (active) and 34.6% (inactive) and 37.6% (inactive),3.7% (active) and 3.9% (active) and 14.7% (inactive),40.9% (inactive) and 45.6% (inactive) and 54.6% (inactive),11.2% (inactive) and -3.25% (active) and -16.6% (active)
CNC(=O)c1ccc(C)c(-n2c(C)cc(OCc3ccc(F)cc3F)c(Br)c2=O)c1,66% (inactive) and 74.1% (inactive),67.2% (inactive) and 64.6% (inactive),86.3% (inactive) and 92.8% (inactive),69.8% (inactive) and 89% (inactive),80.3% (inactive) and 97.2% (inactive),64.3% (inactive) and 90.9% (inactive),52.3% (inactive) and 47.1% (inactive),–,85.9% (inactive) and 84.2% (inactive),61% (inactive) and 91.8% (inactive)
Cc1nnc(NC/C=C/c2ccccc2)s1,98.5% (inactive) and 2.04% (active),106% (inactive) and 102% (inactive),88.5% (inactive) and 112% (inactive),88.7% (inactive) and 111% (inactive),105% (inactive) and 108% (inactive),91.3% (inactive) and 91.5% (inactive),112% (inactive),101% (inactive),100% (inactive) and 102% (inactive),110% (inactive) and 113% (inactive)
CN(C)CCCNC1=C(Cl)C(=O)c2ccccc2C1=O,-41.4% (active) and -79.2% (active),102% (inactive) and 97.7% (inactive),92.4% (inactive) and 98.7% (inactive),78.8% (inactive) and 85.1% (inactive),78.9% (inactive) and 83.8% (inactive),108% (inactive) and 107% (inactive),80.4% (inactive) and -30.3% (active),–,99.5% (inactive) and 79.4% (inactive),-73.7% (active) and -85.8% (active)

# — PubChem BioAssay (NCI)
